In all, about 11,000 compounds went through this assay and about 310 (2.8%) were called active. No stated cut-off is given here; in the data, active means activity change below about -85%; inactive means the rest. Shown is part of a subset that was picked to be rich in actives.
Test system: intestinal alkaline phosphatase [Mus musculus]
Experiment: activators of mouse IAP, confirmation, biochemical, luminescence, single concentration (AID 434970)
Conditions: purified mouse IAP, CDP-Star luminescence, 30 min, at 10 µM; activation factor: measured here: IAP activation factor, stronger effect = higher value; activity change, negative = activation: stronger effect = lower value

| SMILES | activation factor | activity change, negative = activation |
| --- | --- | --- |
| C[C@H](CO)N1C[C@H](C)[C@@H](CN(C)S(=O)(=O)c2ccccc2)Oc2ccc(NC(=O)Nc3ccc4c(c3)OCO4)cc2C1=O | 1.95 | -94.6% (inactive) |
| Cc1ccc(NC(=S)NC2CCSc3ccccc32)cc1 (stereo not given) | 1.37 | -36.6% (inactive) |
| COc1ccc(Cc2nn[nH]n2)cc1 | 1.18 | -17.9% (inactive) |
| C[C@H]1CN([C@@H](C)CO)C(=O)c2cccc(NC(=O)Nc3ccc(C(F)(F)F)cc3)c2O[C@@H]1CN(C)S(=O)(=O)c1ccc(Cl)cc1 | 1.47 | -46.7% (inactive) |
| Brc1ccc(-c2cnc(-c3cccs3)o2)cc1 | 0.944 | 5.65% (inactive) |
| COCCN(C(=O)C(F)(F)F)C(C(=O)NC1CCCCC1)c1ccco1 (stereo not given) | 0.978 | 2.15% (inactive) |
| O=C(Nc1nc(-c2cccs2)cs1)c1ccc(Cl)cc1 | 0.793 | 20.7% (inactive) |
| Cc1cc(C)c(NC(=S)NC(NC(=O)c2ccccc2)C(Cl)(Cl)Cl)c(C)c1 (stereo not given) | 1.28 | -28.3% (inactive) |
| COC(=O)[C@@]1(C)[C@H]2C(=O)N(Cc3ccccc3)C(=O)[C@H]2[C@H]2CN=C(SC)N21 | 1.09 | -9.05% (inactive) |
| Cc1cc(C)cc(C(=O)N(NC(=O)Nc2ccc(Cl)cc2)C(C)(C)C)c1 | 4.22 | -322% (active) |
| Cc1ccc(-c2noc(CN3CCC(C(N)=O)CC3)n2)cc1 | 0.997 | 0.25% (inactive) |
| CCOC(=O)CSc1nc(-c2ccc(OC)cc2)ns1 | 1 | 0.05% (inactive) |
| CC(NC(=O)Nc1ccc(Cl)c(Cl)c1)C(c1ccccc1)N1CCOCC1 (stereo not given) | 3.21 | -221% (active) |
| COc1ccc(OC)c(S(=O)(=O)N2CCC(C(=O)Nc3cccc(C(F)(F)F)c3)CC2)c1 | 1.61 | -60.9% (inactive) |
| COc1cc(NC(=S)NCCC(c2ccccc2)c2ccccc2)cc(OC)c1 | 3.28 | -228% (active) |
| S=C(NCCc1ccc(Cl)cc1)Nc1ccc(Cl)cc1Cl | 1.36 | -36.1% (inactive) |
| O=C(CSc1nnc(-c2cccs2)n1-c1cccc(Cl)c1)c1cccc2c1OCCO2 | 0.901 | 9.9% (inactive) |
| CCOP(=O)(OCC)C(NC(=O)Nc1ccc(Cl)cc1)c1ccccc1 (stereo not given) | 1.56 | -56.5% (inactive) |
| COC(=O)c1cccc(NC(=O)Nc2ccc(Cl)c(Cl)c2)c1 | 1.89 | -88.6% (inactive) |
| COc1ccc(C2C(C(=O)N3CCCC3)c3cc(OC)c(OC)cc3C(=O)N2C)cc1 (stereo not given) | 0.989 | 1.1% (inactive) |

| SMILES | activation factor | activity change, negative = activation |
| --- | --- | --- |
| CCOn1c(=O)c(-c2ccc(Cl)cc2)[n+]([O-])c2ccccc21 | 0.944 | 5.65% (inactive) |
| Cc1ccc(N=C2NC(=O)CS2)cc1 | 0.925 | 7.5% (inactive) |
| CCc1cccc(CC)c1NC(=O)CN1C2CCCC1CC(NC(=O)Nc1cccc(OC)c1)C2 (stereo not given) | 2.36 | -136% (active) |
| COc1ccc(NC(=O)c2ccco2)cc1NC(=O)c1cccc(OC(C)C)c1 | 0.934 | 6.55% (inactive) |
| Cn1cc(C(=O)c2ccccc2)cc1-c1nc2ccccc2n1C | 1.13 | -13.2% (inactive) |
| COc1cc(OC)cc(C(=O)Nc2c(F)cccc2F)c1 | 1.02 | -1.9% (inactive) |
| CCOC(=O)c1c(C)[nH]c(C(=O)CSc2nnc(CC(C)c3ccccc3)o2)c1C (stereo not given) | 0.943 | 5.7% (inactive) |
| Cc1cccc(NC(=S)NC2CC3CCCC(C2)N3Cc2cccs2)c1C (stereo not given) | 1.15 | -14.8% (inactive) |
| O=C(NCc1csc2ccccc12)Nc1cc(Cl)cc(Cl)c1 | 2.45 | -145% (active) |
| CCOc1ccc(NC(=O)Nc2ccc3c(c2)N(C)C(=O)CS3)cc1 | 1.29 | -29.2% (inactive) |
| CCCOc1ccc(C(=O)NCCO)cc1 | 1.01 | -1.1% (inactive) |
| COc1cc(OC)c2c(-c3ccccc3)cc(=O)oc2c1C(CCN1CCOCC1)c1ccc(N(C)C)cc1 (stereo not given) | 0.992 | 0.8% (inactive) |
| C[C@H](CO)N1C[C@H](C)[C@@H](CN(C)S(=O)(=O)c2cccs2)Oc2ccc(NC(=O)Nc3ccccc3)cc2C1=O | 2.52 | -152% (active) |
| CCOc1ccccc1NC(=O)CN1CCC(NC(=O)Nc2ccccc2)CC1 | 2.99 | -199% (active) |
| CCCOc1ccc(Oc2cc(C)nc(SC)n2)nn1 | 1.01 | -1% (inactive) |
| O=C(O)CCN1C(=O)NC2(CCCC2)C1=O | 1.15 | -15.3% (inactive) |
| NC(=O)CSc1nnc(-c2cccnc2)n1CCc1ccccc1 | 0.957 | 4.35% (inactive) |
| Cc1ccc(S(=O)(=O)C2CCOC2=O)cc1 (stereo not given) | 0.793 | 20.7% (inactive) |
| Cc1ccc(NC(=O)C2CCN(S(=O)(=O)c3ccc(N4CCCC4=O)cc3)CC2)cc1Cl | 1.79 | -79.3% (inactive) |
| O=C(NNS(=O)(=O)c1ccc(Cl)cc1)C1CCN(Cc2ccccc2)CC1 | 1.1 | -9.8% (inactive) |

— PubChem BioAssay AID434970 (Sanford-Burnham Center for Chemical Genomics, 2010)
